Test systems include SK-MEL-2 melanoma; EKVX NSCLC; SN12C renal; UO-31 renal; TK-10 renal; ACHN renal; CAKI-1 renal; CCRF-CEM leukemia; MOLT-4 leukemia; SR leukemia; RPMI-8226 leukemia; OVCAR-8 ovarian; OVCAR-5 ovarian; OVCAR-4 ovarian; SK-OV-3 ovarian; OVCAR-3 ovarian; HS 578T breast; NCI/ADR-RES ovarian; A498 renal; IGROV1 ovarian.
Common to all, as to assay: NCI-60 one-dose screen, 48 h (100 = growth as untreated, 0 = no growth, -100 = all killed)
Holding throughout (settings): 10 µM unless noted

About 83,000 compounds went through this panel and 20% of them were active in at least one assay; those are over-represented in the sample as a whole.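 Single-dose data. Exposure time 48 hours. Values below 10 considered active.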 Unmarked numbers belong to inactive results. Calls of active or inactive are those of the source.

Take `COc1ccc(C(=O)O)cc1.[Ag]`: the growth in the experiment with SK-MEL-2 melanoma is 94.6%; in the experiment on EKVX NSCLC, 108%; in the experiment with SN12C renal it was 103%; with UO-31 renal, 91.2%; with TK-10 renal it was 106%; in the experiment with ACHN renal, 103%. The growth in the experiment on CAKI-1 renal is 87.2%; in the experiment on CCRF-CEM leukemia, 25.4%; with MOLT-4 leukemia it was -52.5% (active); in the experiment with SR leukemia it was 60.1%; in the experiment on RPMI-8226 leukemia, 103%; with OVCAR-8 ovarian, 105%. Besides, the growth in the experiment with OVCAR-5 ovarian is 104%; in the experiment on OVCAR-4 ovarian it was 117%; in the experiment with SK-OV-3 ovarian, 114%; in the experiment with OVCAR-3 ovarian, 99.7%; with HS 578T breast, 96.1%; with NCI/ADR-RES ovarian, 99.5%.
As to `COc1ccc(C(=O)OC2C(OC3C(O)COC(O[C@H]4C[C@H]5[C@@H]6CC=C7C[C@@H](O)CC[C@]7(C)[C@H]6CC[C@]5(C)[C@H]4[C@H](C)C(=O)CCC(C)C)C3OC(C)=O)OCC(O)C2O)cc1` (some centres undefined), the growth in the experiment on SK-MEL-2 melanoma was -52% (active); with EKVX NSCLC, 7.53% (active); in the experiment on SN12C renal, 44.3%; in the experiment with UO-31 renal, -35.7% (active); in the experiment with TK-10 renal, -20.1% (active); in the experiment on ACHN renal, 28.6%. In addition, the growth in the experiment on CAKI-1 renal is -31.1% (active); with CCRF-CEM leukemia it was -23.2% (active); in the experiment with MOLT-4 leukemia, -42.4% (active); with SR leukemia, -8.55% (active); in the experiment on RPMI-8226 leukemia it was -29.1% (active); in the experiment on OVCAR-8 ovarian, 19.3%. The growth with OVCAR-5 ovarian was 21.6%; in the experiment on OVCAR-4 ovarian, 52.1%; with SK-OV-3 ovarian, -44.1% (active); with OVCAR-3 ovarian, 53.4%; in the experiment with HS 578T breast, -29.3% (active); in the experiment with NCI/ADR-RES ovarian it was 60.1%.
On to `OC(CCCCCCCCC(O)CN1CCc2ccccc2C1)CN1CCc2ccccc2C1` (centres undefined), for which the growth in the experiment on SK-MEL-2 melanoma is 111%; with EKVX NSCLC, 89.5%; with SN12C renal it was 105%; in the experiment on UO-31 renal it was 86.1%; in the experiment on TK-10 renal it was 103%; in the experiment on ACHN renal, 110%. In addition, the growth was 92.6% in the experiment on CAKI-1 renal; 107% in the experiment with A498 renal; 104% in the experiment on SR leukemia; 104% with OVCAR-8 ovarian; 102% in the experiment with OVCAR-5 ovarian; 96.2% in the experiment on OVCAR-4 ovarian. The growth is 105% in the experiment on SK-OV-3 ovarian; 95.1% in the experiment on IGROV1 ovarian; 107% with OVCAR-3 ovarian; 108% in the experiment with HS 578T breast; 98.1% with NCI/ADR-RES ovarian.
With `CS(=O)(=O)c1ccc(Cl)c([N+](=O)[O-])c1`, the growth is 99.8% with SK-MEL-2 melanoma; 104% with EKVX NSCLC; 107% with SN12C renal; 5.92% (active) with UO-31 renal; 108% in the experiment on TK-10 renal; 108% in the experiment on ACHN renal. For the same compound, the growth in the experiment with CAKI-1 renal was -88.3% (active); in the experiment with MOLT-4 leukemia, 53.2%; in the experiment on SR leukemia, 18.6%; in the experiment with RPMI-8226 leukemia it was 70.3%; with OVCAR-8 ovarian, 107%; in the experiment on OVCAR-5 ovarian, 108%. Also, the growth in the experiment with OVCAR-4 ovarian was 111%; with SK-OV-3 ovarian, 104%; in the experiment with IGROV1 ovarian, 38.5%; with OVCAR-3 ovarian it was 9.6% (active); in the experiment on HS 578T breast, 73.3%; in the experiment with NCI/ADR-RES ovarian it was 101%.
Turning to `CCNCCCn1c2c(c3ccc(Cl)cc3c1=O)C(=O)c1cc(OC)cnc1-2`, the growth in the experiment with SK-MEL-2 melanoma was 77.1%; with EKVX NSCLC, 53.4%; with SN12C renal it was 27.6%; with UO-31 renal, 10.3%; in the experiment with TK-10 renal, 39.9%; in the experiment on ACHN renal, 8.64% (active). The growth with CAKI-1 renal was 39.9%; with CCRF-CEM leukemia it was -37.3% (active); in the experiment on MOLT-4 leukemia it was -34% (active); in the experiment on SR leukemia it was -63.6% (active); in the experiment with RPMI-8226 leukemia, -48.8% (active); in the experiment with OVCAR-8 ovarian it was -30.7% (active). The growth was -11.9% (active) in the experiment with OVCAR-5 ovarian; 52.2% with OVCAR-4 ovarian; -11% (active) in the experiment on SK-OV-3 ovarian; 44.7% in the experiment with IGROV1 ovarian; 39.1% with OVCAR-3 ovarian; 58.8% in the experiment with HS 578T breast. Besides, in the experiment with NCI/ADR-RES ovarian, the growth is 35.5%.
With `C=C1C(=O)O[C@H]2[C@H]1CC/C(COC(=O)NCc1cn(C)c3ccccc13)=C\CC[C@@]1(C)O[C@@H]21`, the growth is -2.82% (active) with SK-MEL-2 melanoma; 29.6% with EKVX NSCLC; 2.93% (active) in the experiment on SN12C renal; -88.3% (active) in the experiment with UO-31 renal; -47.8% (active) with TK-10 renal; -36.2% (active) with ACHN renal. Moreover, the growth in the experiment with CAKI-1 renal is -18.7% (active); with CCRF-CEM leukemia, -13.3% (active); in the experiment on MOLT-4 leukemia, -15.4% (active); with SR leukemia, 6.96% (active); in the experiment on RPMI-8226 leukemia it was -29.3% (active); in the experiment with OVCAR-8 ovarian, 4.58% (active). The growth in the experiment with OVCAR-4 ovarian is 12%; with SK-OV-3 ovarian, 60.2%; in the experiment with IGROV1 ovarian it was 0.634% (active); in the experiment on OVCAR-3 ovarian, -80.8% (active); in the experiment with HS 578T breast, 49.6%; in the experiment on NCI/ADR-RES ovarian it was 19%.
With `Clc1ccccc1CNc1c2ccccc2nc2ccccc12`, the growth in the experiment on SK-MEL-2 melanoma was 55.6%; in the experiment with EKVX NSCLC it was 25.9%; in the experiment on SN12C renal, 27.8%; in the experiment on UO-31 renal it was 17.5%; with TK-10 renal it was 42.5%; in the experiment with ACHN renal it was 12.2%. Moreover, the growth in the experiment on CAKI-1 renal is 25.2%; in the experiment with CCRF-CEM leukemia it was 10.7%; in the experiment on MOLT-4 leukemia, 5.14% (active); with SR leukemia, 0.495% (active); with RPMI-8226 leukemia, -26.9% (active); in the experiment with OVCAR-8 ovarian, 23.8%. Besides, the growth was 32.6% with OVCAR-5 ovarian; 13.1% with OVCAR-4 ovarian; 54.9% in the experiment on SK-OV-3 ovarian; 17.8% with IGROV1 ovarian; 53.6% in the experiment with OVCAR-3 ovarian; 50% with HS 578T breast. The growth in the experiment on NCI/ADR-RES ovarian is 23.8%.
In the case of `CCOC(=O)c1cnc(SCC)nc1SC#N`, the growth in the experiment with SK-MEL-2 melanoma is 96.1%; in the experiment with EKVX NSCLC it was 99.8%; in the experiment on SN12C renal, 95.7%; in the experiment with UO-31 renal, 95.2%; in the experiment on TK-10 renal it was 84.3%; with ACHN renal, 71.3%. The growth in the experiment with CAKI-1 renal was -65.3% (active); in the experiment on A498 renal, 106%; in the experiment with OVCAR-8 ovarian, 96.8%; with OVCAR-5 ovarian it was 94%; with SK-OV-3 ovarian, 115%; with OVCAR-3 ovarian, 87.3%. In addition, the growth was 121% in the experiment with HS 578T breast and 100% with NCI/ADR-RES ovarian.
For the compound `Cc1ccccc1NC(=O)c1sc2nc3c(cc2c1N)C(=O)CCC3`, the growth in the experiment with SK-MEL-2 melanoma was 58.6%; in the experiment on EKVX NSCLC, 87.5%; in the experiment with SN12C renal, 64.5%; in the experiment with UO-31 renal, 77.5%; in the experiment with TK-10 renal it was 81.2%; in the experiment with ACHN renal, 49.3%. Also, the growth with CAKI-1 renal is 55.4%; with CCRF-CEM leukemia, 30.3%; in the experiment on MOLT-4 leukemia, 67.5%; in the experiment on SR leukemia it was 34.4%; with RPMI-8226 leukemia it was 67.2%; in the experiment on OVCAR-8 ovarian, 78.6%. Besides, the growth was 80.8% in the experiment with OVCAR-5 ovarian; 67.6% in the experiment on OVCAR-4 ovarian; 22.1% in the experiment with SK-OV-3 ovarian; 77% in the experiment on IGROV1 ovarian; 4.33% (active) with OVCAR-3 ovarian; 25.8% in the experiment on HS 578T breast.

Source of the values: PubChem BioAssay (NCI).
